Source: PubChem BioAssay
Most compounds without a hit are left out; they make up all but 7.1% or so of the library.
MCF10A rereplic – inducers of DNA re-replication in MCF 10A breast cells; MCF 10A DNA re-replication, Hoechst nuclear intensity, 48 h; Potency, µM (doses to about 46.1 µM), for inactives: top-dose activity, positive = re-replication, actives largely listed as activators; 350,000 tested, 2.9% active; AID 624296; also: % of control where 0% means no effect; nearly all actives have a fitted effect of over 50% in size
SW480 rereplic – induces DNA re-replication in SW480 colon adenocarcinoma cells. SW480 DNA re-replication, Hoechst DNA content imaging, 48 h. Potency, µM (titrated, usually from 46.1 µM), for inactives: at the top dose re-replication activation, actives largely listed as activators. 340,000 tested, 1.8% active. AID 624297; also: % of control where 0% means no effect; nearly all actives have a fitted effect of over 55% in size
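250 cells/well; 23 nL cpd via pin tool; 48 hr, 37 C, 5% CO2; Hoechst 40 min; imager read of total nuclear intensity, ex 405/em 500-530 nm.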
A-T KAP1 phos – potential ataxia-telangiectasia treatment. F2112 A-T fibroblasts, KAP-1 phosphorylation AlphaLISA; neocarzinostatin DNA damage 30 min before lysis. Potency, µM (doses to about 57.5 µM), without a hit: at the top dose activation, actives largely listed as activators. 320,000 tested, 0.19% active; also: % of control where 0% means no effect; nearly all actives have a fitted effect of over 45% in size
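ATM-like activity read as KAP-1 phosphorylation via AlphaLISA donor/acceptor antibody pairs after lysis and 6 hr at 25C. Cells were ATM-null patient fibroblasts (F2112, hTERT), dosed 60 min, then exposed to the DSB inducer NCS for 30 min.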
ELG1 repair inh – inhibitors of ELG1-dependent DNA repair in HEK293T cells | Potency, µM (titrated, usually from 46.1 µM), for inactives: at the highest dose activity change, negative = inhibition, hits mostly inhibitors | HEK293T ELG1-luciferase reporter, luminescence, 16 h; DNA damage induced by 5-fluorouridine | AID 504467 | 330,000 tested, 2.3% active; also: % is scaled to controls: 0 for no effect and ±100 for the full control effect; nearly all actives have a fitted effect of over 55% in size
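Reporter activity after DNA damage by 5-fluorouridine is monitored. Compound-treated cells incubate 16 hr at 37 °C, then ONE-Glo is added for 30 min before luminescence reading.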
p53 reactivator – restores transcriptional activity of mutant p53 | H1299 p53-A138V BP100-luciferase reporter, luminescence, 24 h | Potency, µM (top dose mostly 92.2 µM), inactives show at the top dose activity change, positive = activation, actives largely listed as activators | 320,000 tested, 0.063% active; also: % of control where 0% means no effect; nearly all actives have a fitted effect of over 45% in size
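p53-null H1299 cells stably carrying temperature-sensitive p53-A138V and a BP100-luciferase reporter were pinned with compounds (4-point, 1:5 series) and held 24 hrs at 37 deg C. Luminescence was read 10 min after detection reagent.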
ELG1 genotox – inducers of genotoxicity in HEK293T ELG1-luciferase cells; HEK293T ELG1-luciferase reporter, luminescence, 16 h; Potency, µM (top dose mostly 46 µM), for the others: at the highest dose activity change, positive = activation, hits mostly activators; 330,000 tested, 1.3% active; also: % of control where 0% means no effect; nearly all actives have a fitted effect of over 60% in size
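Genotoxicity was scored as increased ELG1-luciferase reporter signal, measured by ONE-Glo luminescence (30 min, room temperature). Compound or vehicle exposure of the HEK293T reporter cells lasted 16 hr at 37°C.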
Active calls of the source: *; u = inconclusive; x = no result shown; [ ] = another dose, or the depositor's remark. Calls follow the shape of the dose curve; as a rule, active = well fitted curve in the direction sought with a large enough effect; inconclusive = small, poorly fitted or top-dose-only effect, or another doubt; inactive = no such curve, though single readings can be large; an effect the other way counts as inactive or inconclusive. Potency is read from the fitted curve at half-maximal effect.

SMILES	MCF10A rereplic	SW480 rereplic	A-T KAP1 phos	ELG1 repair inh	p53 reactivator	ELG1 genotox
Cc1cc(C)nc(N/N=C/c2ccccc2)n1	2%	-5%	-2%	0%	10%	3%
COCC(C)NC(=O)CCS(=O)(=O)c1nc(-c2ccc(OC)cc2)cc(C(F)(F)F)n1 (configuration not stated)	3.7µM*	9%	4%	u	-43%	u
CCOC(=O)N1CCN(Cc2nnc(-c3ccccc3C)o2)CC1	0%	-6%	20µM*	11%	15%	1%
COc1ccccc1S(=O)(=O)Cc1ccc(C(=O)N2CCOCC2)o1	1%	2%	0%	16%	7%	3%
N#CCOC(=O)c1cc(S(=O)(=O)N2CCCCC2)ccc1N1CCOCC1	29%	u	2%	16%	-3%	4%
O=C(CC1(O)C(=O)Nc2ccccc21)c1cccc(-n2cccc2)c1 (configuration not stated)	1.5µM*	u	5%	6%	2%	2%
CCN(CC)CCCNC(=O)c1sc2ncn(CC(=O)Nc3ccc(C)c(Cl)c3)c(=O)c2c1C	-7%	18µM*	-1%	u	u	3%
COc1ccc2nc(N3CCOCC3)cc(C)c2c1	-8%	3%	-3%	u	30%	8.2µM*
CCc1cc(C(=O)N/N=C/c2ccc(OC)cc2)c2ccccc2n1	16µM*	u	2%	u	2%	3%
CCCc1cc(=O)[nH]c(SCC(=O)Nc2cc(S(=O)(=O)N3CCOCC3)ccc2Cl)n1	u	18%	8%	-2%	-4%	0%
CC(=O)Nc1ccc(Sc2ccccc2C(=O)O)cn1	-24%	-7%	0%	8%	2%	-1%
Cc1sc(NC(=O)/C=C/c2ccc3c(c2)OCO3)nc1-c1ccccc1	u	6%	-2%	8.2µM*	-16%	0%
C#CCOc1c(Cl)cc(C2C3=C(CCCC3=O)N(CC(=O)O)C3=C2C(=O)CCC3)cc1OC	21µM*	-101%[1.84 µM]	6%	-11%	x	5%
O=C(CNC(=O)C(c1ccccc1)c1ccccc1)N/N=C\c1ccc(C(=O)O)cc1	-3%	-5%	-1%	u	7%	-1%
O=S(=O)(NC1CCc2ccccc21)c1ccc(S(=O)(=O)N2CCCC2)cc1 (configuration not stated)	u	u	0%	26µM*	-2%	-18%
COc1ccc(NC(=O)Nc2cccc3c2O[C@H](CN(C)S(=O)(=O)c2ccccc2)[C@@H](C)CN([C@H](C)CO)C3=O)cc1	3%	11%[9.22 µM]	3%	-17%	-3%	0%
Cc1cc(Cl)n2c(nc3ccccc32)c1C#N	u	21µM*	0%	21µM*	-18%	u
NS(=O)(=O)c1ccc(CNC(=O)/C=C/c2ccc(S(=O)(=O)N3CCOCC3)cc2)cc1	1%	19%	4%	13%	-4%	0%
COc1ccc(C2CC(c3cccs3)=NN2C(=O)CCC(=O)O)cc1 (configuration not stated)	0%	-4%	6%	-7%	x	0%
COc1ccc(C(=O)Nc2ncccc2C)cc1S(=O)(=O)N1CCOCC1	0%	-3%	5%	29%	1%	1%
O=[N+]([O-])c1ccc(/C=N/NC(=S)Nc2ccccc2F)o1	-10%	13%	6%	u	33%	7%
c1ccc(CNc2ncnc3c2ncn3C2CCCCO2)cc1 (configuration not stated)	16µM*	29%	8%	u	u	u
O=C(Nc1ccc(Cl)cn1)c1ccccc1F	13µM*	12µM*	x	x	x	x
CC1CN(C2=NC(=O)/C(=C3/C(=O)N(Cc4ccc(F)cc4)c4ccccc43)S2)CC(C)O1 (configuration not stated)	1%	-1%	10%	12µM*	-4%	-3%
CCCN1CCC(=NNc2ccc(S(=O)(=O)N3CCOCC3)cc2[N+](=O)[O-])CC1	7.3µM*	7.3µM*	-8%	u	4%	8%
SMILES	MCF10A rereplic	SW480 rereplic	A-T KAP1 phos	ELG1 repair inh	p53 reactivator	ELG1 genotox
CCc1cc2c(=O)c(-c3nc4ccccc4n3C)c(C)oc2c(CN(CC)CC)c1O	-3%	-4%	-9%	0%	2%	-3%
Cc1ccc(S(=O)(=O)c2nc(S(C)(=O)=O)sc2N2CCCCC2C)cc1 (configuration not stated)	u	u	-8%	u	-3%	-15%
Cc1cccc(C)c1OCC(=O)Nc1ccc2c(c1)OCCO2	15µM*	80%	9%	u	9%	u
O=C(Nc1ccc(Cl)cn1)Nc1ccccc1F	14%	-1%	5%	u	u	8%
CN(C)S(=O)(=O)c1ccc(N2CCCC2)c(C(=O)N2CCN(S(=O)(=O)c3ccccc3F)CC2)c1	2%	-134%	0%	2%	1%	2%
OC[C@H]1O[C@@](CO)(O[C@H]2O[C@H](CO)[C@@H](O)[C@H](O)[C@H]2O)[C@@H](O)[C@@H]1O	3%	3%	x	x	x	x
C=C(C)COc1ccc(-c2ncncc2-c2ccc(Cl)cc2)c(O)c1	15µM*	-4%	27%	u	-6%	-5%
COc1ccc(S(=O)(=O)N2c3cc(Cl)ccc3Oc3nc4ccccc4nc32)cc1	1µM*	2.1µM*	0%	11%	28%	u
COC(=O)C1=C(C(=O)OC)[C@]2([C@H]3CCCCN[C@@H](Cc4ccccc4)C(=O)N3Cc3ccccc3)C=C[C@H]1O2	70%	19%	-2%	-2%	-2%	0%
COc1cc(CNC(=O)c2cc(C(=O)NCc3cc(OC)cc(OC)c3)n(C)n2)cc(OC)c1	12%	3%	1%	21µM*	-6%	1%
COc1ccc(-c2cn3cc(C(F)(F)F)cc(Cl)c3n2)cc1	24%	18µM*	6%	u	u	5.8µM*
Cn1c2ccccc2c2cc(/C=N/NC(=O)c3ccccc3F)ccc21	u	u	0%	23µM*	1%	-11%
CN(c1ccccc1C(=O)Nc1ccc2c(c1)OCO2)S(C)(=O)=O	-6%	-3%	2%	-6%	15%	1%
O=C(C1=C[C@H](c2csc3ccccc23)C[C@H](OCc2ccc(CO)cc2)O1)N1CCCCCCC1	23µM*	1%	x	x	x	x
CC(C)(C)Cc1nc(-c2ccccn2)no1	-3%	-4%	5%	u	u	18µM*
Cn1c(SCC(=O)NC(=O)NCc2ccccc2)nnc1C(F)(F)F	-1%	1%	4%	-1%	-5%	1%
CC(Oc1ccccc1Cl)C(=O)Nc1ccc(S(=O)(=O)Nc2nccs2)cc1 (configuration not stated)	u	-208%	4%	6%	-5%	2%
